Results taken from PubChem BioAssay (EPA / NIEHS).
Calls of active or inactive are those of the source. The calls were made as follows: active = hit-call score of the fitted dose curve at least 0.9, where 1 is the maximum; inactive = score below 0.9.

Columns and labels:
[1] = read-out: Thrombomodulin, THBD (gene 7056); experiment: BSK_CASM3C_Thrombomodulin: BioMAP Diversity Plus: CASM3C Assay for Thrombomodulin Biomarker Activity (AID 2283051); details: primary human coronary artery smooth muscle cells; actives raise or lower the signal;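 also: thrombomodulin protein level measured by ELISA 24 h after dosing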
[2] = read-out: Tissue Factor, F3 (gene 2152); experiment: BSK_CASM3C_TissueFactor: BioMAP Diversity Plus: CASM3C Assay for Tissue Factor Biomarker Activity (AID 2283052); details: primary human coronary artery smooth muscle cells; actives raise or lower the signal;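 also: cell surface tissue factor protein level read by ELISA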
[3] = read-out: Interferon-gamma inducible Protein 10 (IP10), CXCL10 (gene 3627); experiment: BSK_hDFCGF_IP10: BioMAP Diversity Plus: hDFCGF Assay for Interferon-gamma inducible Protein 10 (IP10) Biomarker Activity (AID 2283053); details: primary human foreskin fibroblasts; actives raise or lower the signal
How it was run: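 IP-10 levels, quantified by ELISA, are taken from human foreskin fibroblast cultures 24 h after chemical treatment, with DMSO serving as negative control and baseline for bidirectional analysis.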

[4] = read-out: Urokinase-type plasminogen activator receptor (uPAR), PLAUR (gene 5329); experiment: BSK_CASM3C_uPAR: BioMAP Diversity Plus: CASM3C Assay for Urokinase-type plasminogen activator receptor (uPAR) Biomarker Activity (AID 2283054); details: primary human coronary artery smooth muscle cells; actives raise or lower the signal;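 also: cell-surface uPAR protein level quantified by ELISA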
[5] = read-out: Vascular cell adhesion molecule 1 (VCAM1), VCAM1 (gene 7412); experiment: BSK_CASM3C_VCAM1: BioMAP Diversity Plus: CASM3C Assay for Vascular cell adhesion molecule 1 (VCAM1) Biomarker Activity (AID 2283055); details: primary human coronary artery smooth muscle cells; actives raise or lower the signal;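 also: VCAM-1 protein level quantified by ELISA on the cells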
[6] = read-out: Collagen III, COL3A1 (gene 1281); experiment: BSK_hDFCGF_CollagenIII: BioMAP Diversity Plus: hDFCGF Assay for Collagen III Biomarker Activity (AID 2283056); details: primary human foreskin fibroblasts; actives raise or lower the signal
How it was run: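 ELISA read-out of collagen III from human skin fibroblast cultures sampled 24 h post-dosing. Values were derived by bidirectional fitting relative to the DMSO vehicle control.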

[7] = read-out: Epidermal growth factor receptor (EGFR), EGFR (gene 1956); experiment: BSK_hDFCGF_EGFR: BioMAP Diversity Plus: hDFCGF Assay for Epidermal growth factor receptor (EGFR) Biomarker Activity (AID 2283057); details: primary human foreskin fibroblasts; actives raise or lower the signal
How it was run: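 Measured by ELISA: EGFR levels on primary human foreskin fibroblasts 24 h after chemical treatment, analysed relative to DMSO with bidirectional fitting.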

[8] = read-out: Interleukin-8 (IL8), CXCL8 (gene 3576); experiment: BSK_hDFCGF_IL8: BioMAP Diversity Plus: hDFCGF Assay for Interleukin-8 (IL8) Biomarker Activity (AID 2283058); details: primary human foreskin fibroblasts; actives raise or lower the signal
How it was run: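 Cells used are human skin primary fibroblasts. Chemical is added, cultures run 24 h, then IL-8 is quantified by ELISA, and gain or loss versus DMSO control is fitted in both directions.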

[9] = BSK_hDFCGF_Proliferation: Cell Proliferation Assessment in the BioMAP Diversity Plus: hDFCGF Assay (AID 2283059); details: primary human foreskin fibroblasts;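 also: curves fitted for both rise and fall of signal versus DMSO baseline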
How it was run: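 Total protein read at 560 nm after 0.1% SRB staining of TCA-fixed human skin fibroblasts, […]. Activity is fitted in both directions relative to DMSO as baseline.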

[10] = read-out: Macrophage colony-stimulating factor (MCSF), CSF1 (gene 1435); experiment: BSK_hDFCGF_MCSF: BioMAP Diversity Plus: hDFCGF Assay for Macrophage colony-stimulating factor (MCSF) Biomarker Activity (AID 2283060); details: primary human foreskin fibroblasts; actives raise or lower the signal
How it was run: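 Primary human foreskin fibroblasts dosed with chemical; 24 h later, M-CSF quantified by ELISA; curves fitted in both directions vs DMSO negative control.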

[11] = BSK_hDFCGF_SRB: Viability Assessment in the BioMAP Diversity Plus: hDFCGF Assay (AID 2283061); details: primary human foreskin fibroblasts;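 also: cells exposed to compound for 24 h before the read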
How it was run: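 Readout is SRB absorbance at 560 nm, reflecting total protein in parallel cultures of human foreskin fibroblasts harvested 24 h after chemical dosing. Activity was fitted bidirectionally relative to DMSO.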

[12] = read-out: TIMP metallopeptidase inhibitor 1 (TIMP1), TIMP1 (gene 7076); experiment: BSK_hDFCGF_TIMP1: BioMAP Diversity Plus: hDFCGF Assay for TIMP metallopeptidase inhibitor 1 (TIMP1) Biomarker Activity (AID 2283062); details: primary human foreskin fibroblasts; actives raise or lower the signal
How it was run: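 Human skin fibroblasts (primary), hDFCGF system; compound exposure 24 h; TIMP-1 by ELISA; bidirectional fit vs DMSO negative control; overt cytotoxicity by SRB in parallel wells.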

[13] = read-out: Monokine induced gamma interferon (MIG), CXCL9 (gene 4283); experiment: BSK_hDFCGF_MIG: BioMAP Diversity Plus: hDFCGF Assay for Monokine induced gamma interferon (MIG) Biomarker Activity (AID 2283063); details: primary human foreskin fibroblasts; actives raise or lower the signal
How it was run: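 Chemicals were added to primary human foreskin fibroblast cultures, which were sampled 24 h later. MIG levels were then quantified by ELISA and responses fitted in both directions relative to DMSO.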

[14] = read-out: Vascular cell adhesion molecule 1 (VCAM1), VCAM1 (gene 7412); experiment: BSK_hDFCGF_VCAM1: BioMAP Diversity Plus: hDFCGF Assay for Vascular cell adhesion molecule 1 (VCAM1) Biomarker Activity (AID 2283065); details: primary human foreskin fibroblasts; actives raise or lower the signal;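 as to AC50: VCAM-1 protein level quantified by ELISA after 24 h chemical exposure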
How it was run: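 Human foreskin fibroblast primary cells, chemical exposure 24 h; VCAM-1 by ELISA; bidirectional fit, DMSO = negative control/baseline.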

[15] = read-out: Plasminogen activator inhibitor-1 (PAI1), SERPINE1 (gene 5054); experiment: BSK_hDFCGF_PAI1: BioMAP Diversity Plus: hDFCGF Assay for Plasminogen activator inhibitor-1 (PAI1) Biomarker Activity (AID 2283066); details: primary human foreskin fibroblasts; actives raise or lower the signal
How it was run: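 PAI-1 levels, determined by ELISA, served as the endpoint in human foreskin fibroblast cultures exposed to compound for 24 h, with DMSO as baseline.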

[16] = read-out: Intercellular Adhesion Molecule 1 (ICAM1), ICAM1 (gene 3383); experiment: BSK_KF3CT_ICAM1: BioMAP Diversity Plus: KF3CT Assay for Intercellular Adhesion Molecule 1 (ICAM1) Biomarker Activity (AID 2283067); details: primary human keratinocytes with fibroblasts; actives raise or lower the signal
How it was run: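 ICAM-1 levels are measured by ELISA 24 h after dosing a primary human co-culture of keratinocytes and foreskin fibroblasts. Activity in either direction is fitted relative to DMSO vehicle.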

[17] = read-out: Interferon-gamma inducible Protein 10 (IP10), CXCL10 (gene 3627); experiment: BSK_KF3CT_IP10: BioMAP Diversity Plus: KF3CT Assay for Interferon-gamma inducible Protein 10 (IP10) Biomarker Activity (AID 2283068); details: primary human keratinocytes with fibroblasts; actives raise or lower the signal
How it was run: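 Human keratinocyte plus foreskin fibroblast primary co-culture exposed to test chemical for 24 h; IP-10 measured by ELISA. Concentration-response fitted bidirectionally against DMSO control as baseline.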

[18] = BSK_KF3CT_SRB: Viability Assessment in the BioMAP Diversity Plus: KF3CT Assay (AID 2283069); details: primary human keratinocytes with fibroblasts;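 also: total protein by sulforhodamine B staining as a cytotoxicity measure; read 24 h after compound addition; fitted for both signal gain and loss against DMSO baseline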
How it was run: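 Keratinocytes co-cultured with foreskin fibroblasts (human primary); chemical added, 24 h; fix 10% TCA, stain 0.1% SRB, A560. Bidirectional fit vs DMSO.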

[19] = read-out: Interleukin-1 alpha (IL1a), IL1A (gene 3552); experiment: BSK_KF3CT_IL1a: BioMAP Diversity Plus: KF3CT Assay for Interleukin-1 alpha (IL1a) Biomarker Activity (AID 2283070); details: primary human keratinocytes with fibroblasts; actives raise or lower the signal
How it was run: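 Chemicals were dosed onto co-cultured human keratinocytes and foreskin fibroblasts, IL-1a was quantified by ELISA at 24 h, and activity was fitted in both directions relative to DMSO controls.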

[20] = read-out: Matrix Metallopeptidase 1 (MMP1), MMP1 (gene 4312); experiment: BSK_hDFCGF_MMP1: BioMAP Diversity Plus: hDFCGF Assay for Matrix Metallopeptidase 1 (MMP1) Biomarker Activity (AID 2283064); details: primary human foreskin fibroblasts; actives raise or lower the signal
How it was run: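 hDFCGF primary fibroblasts (human foreskin); chemical added; 24 h; MMP1 by ELISA; bidirectional fit vs DMSO.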

Measured: AC50

COP(=O)(OC)SCn1c(=O)oc2cc(Cl)cnc21
active: [1] 5.31 µM | [3] 13 µM | [4] 35.5 µM | [5] 20 µM | [6] 14.7 µM | [8] 30.8 µM | [9] 10.1 µM | [10] 10.4 µM | [11] 13.8 µM | [12] 12 µM | [13] 19.3 µM | [14] 16.3 µM | [15] 17 µM | [16] 18 µM | [17] 16.5 µM | [18] 14.9 µM
inactive: [2] | [7] | [19]

CSc1nc(NC(C)C)nc(NC(C)C)n1
inactive: [1] | [2] | [3] | [4] | [5] | [6] | [7] | [8] | [9] | [10] | [11] | [12] | [13] | [20] | [14] | [15] | [16] | [17] | [18] | [19]

Nc1nc(N)nc(NC2CC2)n1
inactive: [1] | [2] | [3] | [4] | [5] | [6] | [7] | [8] | [9] | [10] | [11] | [12] | [13] | [20] | [14] | [15] | [16] | [17] | [18] | [19]
